Only some compounds are listed: those with a hit (about 3.3% of all), similar ones and a draw of the others.
NOD2 RIPK2 PPI – blocks binding of human NOD2 to RIPK2 | O43353 | CHO BLA complementation NOD2-RIPK2, CCF4 ratio | inhibition, % at 4.98 µM | actives 0.38% (n = 360,000) | AID 624267; in the data active = inhibition above about 21%;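 note: 0% = vehicle only and 100% = reference blocker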
ABHD5-PLIN5 inh – blocks binding of human ABHD5 to perilipin-5. Q00G26+Q8WTS1. Split G. princeps luciferase complementation, luminescence, 4 h. inhibition, % at 4 µM. actives 0.78% (n = 360,000). AID 602281;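 active = inhibition above the mean inhibition across every tested compound plus 3 SD, cut at about 22% in these data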;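 note: 0% = DMSO only wells and the 100% control is not disclosed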
TLR9-MyD88 inh – blocks human TLR9 binding to MyD88. Q9NR96+Q99836. CHO BLA complementation TLR9-MyD88, CCF4 FRET ratio. inhibition, % at 4.98 µM. actives 0.21% (n = 340,000). AID 504734;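 active = inhibition above the mean over all tested compounds plus 3 SD, cut at about 21% in these data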;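 note: 0% = DMSO only wells and 100% = clavulanate BLA inhibitor control wells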
rCAG binder – molecules binding r(CAG) RNA repeats; r(CAG) RNA repeat, TO-PRO-1 dye displacement fluorescence; inhibition, % at 3 µM; actives 1.3% (n = 370,000); AID 651821;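 active = inhibition above the plate cutoff, the mean of all test compounds on that plate plus 3 SD, cut at about 35% in these data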;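 note: 0% = DMSO alone and 100% = 100 µM mitoxantrone as full dye displacement; higher means more dye released from RNA so lower well fluorescence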
TLR4 MyD88 comp – TLR4-MyD88 interaction inhibition in cells. O00206+Q99836. HeLa CL3-4 TLR4/MyD88 BLA complementation, FRET ratio. inhibition, % at 8.4 µM. actives 0.18% (n = 200,000); in the data active = inhibition above about 25%;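 note: 0% = vehicle and 100% = reference inhibitor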
PRMT1 FP inh – inhibitors of human PRMT1; Q99873; recombinant PRMT1, activity-based probe fluorescence polarization; inhibition, % at 2.79 µM; actives 1.3% (n = 370,000);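 active = inhibition above about 21% made by adding two undisclosed values, limit read from the data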
Target sequence (Q99873 whole entry, looked up): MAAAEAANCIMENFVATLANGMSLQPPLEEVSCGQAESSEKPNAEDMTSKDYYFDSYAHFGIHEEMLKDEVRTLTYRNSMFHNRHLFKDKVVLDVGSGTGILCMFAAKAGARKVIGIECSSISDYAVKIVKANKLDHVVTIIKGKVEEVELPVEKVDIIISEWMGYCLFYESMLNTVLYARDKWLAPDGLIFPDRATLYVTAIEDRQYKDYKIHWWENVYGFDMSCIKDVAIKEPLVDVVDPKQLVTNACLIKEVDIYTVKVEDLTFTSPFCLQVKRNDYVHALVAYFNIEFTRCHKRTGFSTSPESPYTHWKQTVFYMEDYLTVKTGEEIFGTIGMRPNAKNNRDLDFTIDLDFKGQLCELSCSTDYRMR
The depositor's hits bear a star; nt = no result given; + = active, no number.

SMILES	NOD2 RIPK2 PPI	ABHD5-PLIN5 inh	TLR9-MyD88 inh	rCAG binder	TLR4 MyD88 comp	PRMT1 FP inh
CCOC(=O)c1c(NC(=O)C2CCCCC2C(=O)O)sc2c1CCCCC2 (configuration not stated)	0	2	-9	45*	-18	2
COc1cc2c(c3ccccc13)CCCC2=O	0	-10	-1	1	nt	-1
O=[N+]([O-])c1ccccc1/C=C/C1Nc2cccc3cccc(c23)N1	nt	nt	nt	22	nt	21*
COc1cc(C2C=C(c3cccs3)Nc3ncnn32)cc(OC)c1OC (configuration not stated)	80*	-3	65*	nt	17	nt
COc1ccccc1C(=O)Nc1ccc(S(=O)(=O)Nc2onc(C)c2C)cc1	-4	2	0	13	nt	-4
COc1ccc(C2C3=C(N=C4SCC(=O)N42)c2ccccc2CC3)cc1 (configuration not stated)	-5	-9	3	10	-5	24*
CCc1nnc(NC(=O)CSc2sc3c(O)cc(=O)[nH]c3c2C#N)s1	-4	0	-9	57*	nt	42*
COc1ccc(C(C(=O)Nc2c(C)cccc2C)n2c(=O)c(-c3ccccc3)nc3ccccc32)cc1 (configuration not stated)	-3	-4	nt	8	nt	3
CCn1nc(C)cc1C(=O)Sc1cccc(Cl)c1	-3	3	-2	42*	nt	8
Cc1nn2c(nc1=O)SCC(c1ccccc1)=N2	-4	-2	-5	1	3	24*
Cc1cc(=O)oc2cc(OCC(=O)N3CCN(C(=O)C4COc5ccccc5O4)CC3)c(Cl)cc12 (configuration not stated)	-4	-4	-12	-1	nt	-6
COC(=O)[C@@]12CCCN1[C@H](c1ccc(-c3ccc(Cl)c(Cl)c3)cc1)[C@H]1C(=O)N(C)C(=O)[C@H]12	-4	-8	-13	3	nt	-2
O=C(NCCC1CCCCN1S(=O)(=O)c1ccc(F)cc1)C(=O)Nc1ccccc1 (configuration not stated)	9	-6	-13	0	nt	-6
CC(C)(C)c1ccc(C(=O)c2c[nH]c(C(=O)NCCc3ccccn3)c2)cc1	1	2	-5	-3	1	6
Nc1cc(=O)[nH]c(SCC(=O)Nc2ccc(S(=O)(=O)N3CCOCC3)cc2)n1	4	3	0	22	4	19
COc1ccc(N2CCN(C(=O)c3ccc4c(c3)NC(=O)C(CSCc3ccccc3F)N4)CC2)cc1 (configuration not stated)	-3	-2	6	17	nt	37*
CCN(c1ccc(C)cc1)S(=O)(=O)c1nnc(NC(=O)c2ccco2)s1	-10	13	-10	44*	nt	5
CCOc1ccccc1NC(=O)c1cc2c(C)nn(-c3ccccc3)c2s1	nt	nt	nt	5	nt	0
COCCNC(=S)N/N=C(\C)c1cccc(OC)c1	-1	2	-1	0	-8	-4
CC[C@@H](CCCc1ccccc1OC)CCS(=O)(=O)C(C)(C)C	nt	nt	nt	1	nt	0
COc1ccc(C=CC(=O)c2c(OC)cc(OC)c(OC)c2O)cc1	11	23*	5	8	nt	8
CCOc1ccc(C=Nn2c(-c3ccc(F)cc3)n[nH]c2=S)cc1	nt	nt	nt	25	nt	23*
Cc1ccc(CN2CCN(C(=O)C3CCCO3)CC2)cc1 (configuration not stated)	-9	-1	-5	3	-1	-2
O=C(CNC(=O)N1CC(=O)Nc2ccccc21)Nc1ccc(Cl)cc1Cl	2	0	4	2	nt	-8
CC(=O)NS(=O)(=O)c1ccc(NS(=O)(=O)c2ccc(F)cc2)cc1	-8	5	6	3	4	0
Cc1ccc(-c2n[nH]c(=S)n2/N=C/C=C/c2ccccc2[N+](=O)[O-])cc1	-4	-1	2	40*	8	2
O=S1(=O)C=C(SCc2ccc(Cl)c(Cl)c2)Nc2ccccc21	10	5	-3	8	1	0
Cc1ccc(/C=C/C(=O)Nc2ccncc2)o1	-4	7	1	0	-8	8
CSc1nc(-c2ccc(Cl)cc2Cl)[nH]c(=O)c1C#N	-8	1	-10	43*	-4	1
